Sampled rows, rich in hits. Any-hit rate of the full collection: about 0.19%.
Bcl-2 Bim block = inhibitors of Bim-Bcl-2 interaction, human; P10415; Bead-based flow cytometry, Bim peptide-Bcl-2 binding; inhibition, % at 10 µM; hit rate 0.06% among 190,000; AID 950; in the data active means inhibition above about 40%;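 further: 0% = no compound wells with probe peptide and 100% = reference peptide inhibitor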
Target sequence (P10415 whole entry, looked up): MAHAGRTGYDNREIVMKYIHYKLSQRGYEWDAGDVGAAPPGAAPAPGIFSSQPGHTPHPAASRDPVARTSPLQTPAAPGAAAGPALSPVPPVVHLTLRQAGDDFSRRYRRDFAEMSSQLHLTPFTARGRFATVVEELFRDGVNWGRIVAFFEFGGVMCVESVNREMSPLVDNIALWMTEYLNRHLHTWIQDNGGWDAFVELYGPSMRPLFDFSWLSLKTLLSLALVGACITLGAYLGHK
Bfl-1 Bim block = inhibitors of Bim-Bfl-1 interaction, human; Bead-based flow cytometry, Bim-Bfl-1 binding inhibition; inhibition, % at 10 µM; hit rate 0.12% among 190,000;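 further: 0% = wells without compound plus tracer and 100% = blocker peptide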
Bim-Bcl-B = human Bim-Bcl-B interaction inhibition; Q9HD36; bead-based flow cytometry, Bim peptide-Bcl-B binding; inhibition, % at 10 µM; hit rate 0.073% among 190,000; AID 951;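 further: 0% = tracer peptide without compound and 100% = reference inhibitor peptide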
Bim-Bcl-XL = human Bim-Bcl-XL interaction inhibition; Q07817; Bim peptide-Bcl-XL binding, bead flow cytometry, fluorescence; inhibition, % at 10 µM; hit rate 0.04% among 190,000; AID 1007
Target sequence (Q07817 whole entry, looked up): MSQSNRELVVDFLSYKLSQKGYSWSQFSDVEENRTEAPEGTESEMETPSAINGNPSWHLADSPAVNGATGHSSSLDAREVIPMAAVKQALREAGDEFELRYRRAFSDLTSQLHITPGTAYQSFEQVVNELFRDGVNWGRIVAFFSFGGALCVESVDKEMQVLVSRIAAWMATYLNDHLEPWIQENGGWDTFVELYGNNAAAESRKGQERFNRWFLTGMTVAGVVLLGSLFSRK
Bcl-W Bim block = human Bim-Bcl-W interaction inhibition | bead-based flow cytometry, Bim peptide-Bcl-W binding | inhibition, % at 10 µM | Q92843 | hit rate 0.02% among 190,000;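 further: 0% = bound tracer without compound and 100% = peptide blocker; higher means less fluorescent Bim peptide bound to Bcl-W beads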
Starred values were filed as active, the others as inactive; / = no result shown. Unless noted, no stated cut-off is given here; in the data, active means inhibition above about 40%.

SMILES | Bcl-2 Bim block | Bfl-1 Bim block | Bim-Bcl-B | Bim-Bcl-XL | Bcl-W Bim block
COc1ccccc1C(=O)N=Nc1c(O)[nH]c2ccc([N+](=O)[O-])cc12 | 17 | 9 | 24 | 44* | 27
COc1ccccc1NC(C)=O | 0 | 3 | -21 | 15 | -5
Cc1noc(C)c1COc1ccc(C(=O)Nc2cccnc2)cc1 | 15 | 1 | 43* | 19 | 20
Cc1ccc(-c2csc(NC(=O)CSc3nc4ccccc4c(=O)n3CCCN(C)C)n2)cc1 | 2 | -1 | -5 | 1 | 0
O=c1[nH]c(=O)c2nnc(N/N=C\c3ccc(O)cc3)nc2[nH]1 | 13 | 6 | 25 | 44* | 28
COc1cc2[nH]c(=S)nc(NC3CCCC3)c2cc1OC | 18 | 27 | 27 | 44* | 31
Cc1nc(-c2cccc(Br)c2)ccc1C(=O)O | -2 | -4 | 0 | 0 | 0
CN(C)c1ncc(C2=C(Cl)C(=O)C(N3CCCC3)=C(Cl)C2=O)s1 | 70* | 92* | 46* | 48* | 83*
O=C(c1ccccn1)N(c1ccccc1)C1(C(=O)NC2CCCCC2)CCCCC1 | -4 | -4 | -3 | -1 | -3
Cc1ccccc1CN1CCSc2sccc2C1=O | -1 | -2 | -3 | -4 | -1
CNc1ccc(Br)cc(C(=O)/C=C/c2ccc(OC)cc2OC)c1=O | 25 | 41* | 3 | 28 | 27
C#CC1(NC(=O)NC(C)C)CCCCC1 | -1 | 0 | 0 | -1 | 1
CCCN=C1N/C(=C\c2ccco2)C(=O)N1c1ccccc1 | 0 | -1 | -3 | 1 | 0
Cc1ccccc1-n1c(SCc2csc(Nc3ccccc3)n2)nnc1-c1cccnc1 | -7 | -7 | -11 | -4 | -6
COC(=O)c1ccccc1N/C=C1\CCc2c(c(C)nn2-c2ccccn2)C1=O | 20 | 50* | 6 | 7 | 37
COC(=O)c1sccc1NC(=O)COc1ccc(F)cc1Cl | -5 | -2 | -3 | 0 | -1
Cc1ccc(Sc2c(C#N)c(-c3ccccc3)nn2C)cc1 | 78* | 47* | 68* | 8 | 10
CN(C(=O)CO/N=C/c1ccc(Cl)cc1)c1ccccc1 | -2 | -4 | -2 | -2 | -2
O=C(Cc1ccc(Cl)cc1Cl)NCC1(N2CCOCC2)CCCCC1 | -5 | -3 | -1 | -2 | 0
Cc1ccc(NC(=O)CC2S/C(=N/N=C/c3c[nH]c4ccccc34)NC2=O)cc1 (configuration not stated) | 25 | 42* | 27 | 33 | 28
O=C(c1cnc(Cl)c(Cl)c1)N1CCC(Cc2ccccc2)CC1 | 3 | -5 | -3 | 0 | 0
O=C(NCCCN1CCN(CCCNC(=O)c2cc([N+](=O)[O-])ccc2Cl)CC1)c1cc([N+](=O)[O-])ccc1Cl | 10 | 2 | 78* | 13 | 13
O=C(CNC(=O)c1ccc(S(=O)(=O)N2CCCC2)cc1)N/N=C/c1ccc(Cl)cc1Cl | 13 | 9 | 50* | 6 | 7
COc1ccc(-c2[nH]ncc2CNCCc2ncccc2C)cc1F | -3 | -7 | -4 | -2 | -1
Cc1ccc(O)c(NC2=C(Cl)C(=O)N(Cc3ccccc3)C2=O)c1 | 37 | 58* | 22 | 35 | 51*
SMILES | Bcl-2 Bim block | Bfl-1 Bim block | Bim-Bcl-B | Bim-Bcl-XL | Bcl-W Bim block
Cc1cc(NC(=O)CCCC(=O)NCc2ccccc2)no1 | 51* | 27 | 43* | 1 | 0
Cc1c(C(=O)Oc2ccc(-c3cnc4ccccc4n3)cc2)cccc1[N+](=O)[O-] | 10 | 40* | -11 | 0 | 12
CCOC(=O)C1=C(O)/C(=C\c2ccc(OC)c(OC)c2)N=C1C | -1 | -2 | 0 | -4 | -3
Cc1ccc(C)c(CSc2ccc3nnc(-c4ccccn4)n3n2)c1 | 1 | 5 | 4 | 5 | 3
Cc1cc(N)ccc1N1CCCC1 | 66* | 73* | 87* | 64* | 75*
N#CC(C#N)=C1C=CC=CN1/C(=C\c1ccccc1Cl)C(=O)c1ccccc1 | 30 | 59* | 1 | 16 | 34
O=C(CCl)Nc1ccccc1C(=O)c1ccccc1 | 0 | -2 | -3 | 0 | 0
Cc1ccccc1-n1c(SCc2cccc(F)c2)nc2[nH]ncc2c1=O | 25 | 44* | 11 | 39 | 25
O=C1/C(=C\c2ccc(-c3ccccc3Cl)o2)SC(=S)N1CC1CCCO1 (configuration not stated) | 45* | 17 | -3 | 28 | 18
COc1ccc(-c2ccc(CCC(=O)O)n2NC(=O)c2cccs2)cc1 | -10 | -23 | -8 | -7 | 0
O=[N+]([O-])c1c(NCCO)cc(N2CCC3(CC2)OCCO3)c2nonc12 | 4 | 0 | -1 | 1 | 0
Nc1c(C(=O)NCc2ccco2)sc2nc3c(cc12)C(=O)CCC3 | 20 | 48* | 6 | 16 | 42*
N#CC1=C(S)N(c2ccc(F)cc2)C(c2cccs2)NC1=O (configuration not stated) | 1 | 0 | 0 | -1 | 0
COc1cccc(CN2CCNC(=O)C2CC(=O)NCc2cc(C(C)C)no2)c1 (configuration not stated) | 0 | -1 | -1 | -2 | 2
COc1ccccc1/C=C/C(=O)OCc1nc2ccccc2c(=O)[nH]1 | 0 | 0 | -2 | -2 | -1
CN(C1=C(NC(=O)c2ccccc2)C(=O)c2ccccc2C1=O)C1CCS(=O)(=O)C1 (configuration not stated) | -6 | -7 | -7 | -8 | -4
Cc1cc(C)c(S(C)(=O)=O)c(Oc2cccc(C(F)(F)F)c2)n1 | -3 | -5 | -3 | -5 | -1
O=C(Nc1cccc(Cl)c1)Nc1ccc(Cl)cn1 | 77* | 51* | 72* | 30 | 18
c1coc(C2Nc3cccc4cccc(c34)N2)c1 | 16 | 42* | 4 | 11 | 36
O=C(c1cc2ccccc2oc1=O)N(c1ccccc1)C1C=CS(=O)(=O)C1 (configuration not stated) | 24 | 41* | 21 | 38 | 28
CCOC(=O)c1ccc(CNCc2ccc(C)cc2)cc1 | -7 | -22 | -5 | 0 | 0
Cc1ccc(SCc2c(-c3ccccc3)nn(C)c2Cl)cc1 | 3 | 0 | 2 | 4 | 1
COc1ccc(-c2cc(C(=O)NNC3=NCCC3)c3c(C)nn(-c4ccccc4)c3n2)cc1 | -4 | -4 | -4 | -3 | -2
Cc1nc2ccc(NC(=O)N3CCCCC3)cc2nc1C | -4 | -5 | -7 | -8 | -7
CC1N(C)c2cccc3cccc(c23)N1C | 12 | 43* | 2 | 9 | 29
Cc1ccc(-n2c(C)cc(-c3csc(N)n3)c2C)cc1 | 4 | 1 | -10 | -7 | -6
COc1cc(C)c(Cl)cc1S(=O)(=O)NC1CC(C)(C)NC(C)(C)C1 | 1 | -3 | -2 | 0 | 0
CC(C)Cc1cc(-c2ccco2)c(C#N)c(N)n1 | 90* | 73* | 93* | 30 | 26

High-throughput results from PubChem BioAssay.
